High-throughput results deposited in PubChem by National Center for Advancing Translational Sciences (NCATS).
IMPase inh = cell-permeable inhibitors of inositol monophosphatase (IMPase) | CHO-M1 cells, IP1 accumulation, HTRF TR-FRET ratio | inhibition (IP1 accumulation), % at 46.1 µM | 120,000 tested, under 10 active; active means well fitted curve in the direction sought with a large enough effect in the signal ratio, not every such curve was filed as active; inconclusive means small, poorly fitted or top-dose-only effect, or a change in a side signal; inactive means no such curve, though single readings can be large or run the other way; the % refers to the signal ratio;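 further: cells stimulated with carbachol in lithium chloride buffer; plate controls were DMSO basal wells for no effect and reference inhibitor wells for full effect; higher means more IMPase inhibition seen as more IP1 and lower FRET ratio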
Target sequence (P97697 whole entry, looked up): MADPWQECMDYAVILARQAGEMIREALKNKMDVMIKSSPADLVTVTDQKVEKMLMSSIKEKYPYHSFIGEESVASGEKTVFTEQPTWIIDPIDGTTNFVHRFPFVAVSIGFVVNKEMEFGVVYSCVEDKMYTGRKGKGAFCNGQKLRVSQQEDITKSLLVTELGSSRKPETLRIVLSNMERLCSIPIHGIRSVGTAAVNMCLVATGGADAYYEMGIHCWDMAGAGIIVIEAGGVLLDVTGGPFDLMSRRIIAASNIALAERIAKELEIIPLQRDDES
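Elevated IP1 in lysates lowers TR-FRET signal (665/620 ratio and 620 channel reported). Cells were CHO-M1, given carbachol (50 uM as added) plus 50mM LiCl, pH 7.4, 30 min, 37C; compounds titrated up to 46 uM; AC50 by Hill equation.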
12-hLO inh = inhibitors of human 12-lipoxygenase (ALOX12) | Potency, µM (series often up to 57.1 µM), for the others: at the top dose activity change, negative = inhibition, actives largely listed as inhibitors | purified 12-hLO, xylenol orange hydroperoxide absorbance | AID 1452 | 150,000 compounds, 0.12% hits; further: potency means the concentration at half of the fitted maximal effect; nearly all actives have a fitted effect of over 55% in size
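Lipoxygenase turnover measured by absorbance at 573 and 405 nm after Fe-XO development. Human 12hLO 150 nM, arachidonate 40 uM, pH 7.0 Hepes buffer with detergent; 15 min compound preincubation, 30 min reaction.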
ALDH1A1 block = inhibitors of human aldehyde dehydrogenase 1A1. Purified ALDH1A1, NADH fluorescence, propionaldehyde substrate. 220,000 compounds, 7.3% hits. Potency, µM (titrated, usually from 75.3 µM), for the others: at the highest dose activity, negative = inhibition, actives largely listed as inhibitors. P00352; active means well fitted inhibition curve with a large enough effect, not every such curve was filed as active; inconclusive means small, poorly fitted or top-dose-only effect, or another doubt; inactive means no such curve, though single readings can be large or run the other way;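 further: potency means the concentration at half of the fitted maximal effect; plate controls were no enzyme wells and a reference inhibitor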
IMPase Li cell = cell-permeable IMPase inhibitors with lithium potentiation; CHO-M1 cells, IP1 TR-FRET (IP-One), carbachol + lithium; Potency, µM (series often up to 59.4 µM), for the others: at the top dose activity, negative = IMPase inhibition, usual class: inhibitors; 210,000 compounds, 0.35% hits; AID 1457;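 further: IP1 builds up when IMPase is blocked and the TR-FRET signal falls; potency means the concentration at half of the fitted maximal effect; plate controls were basal vehicle for no effect and high inhibitor control for full effect; nearly all actives have a fitted effect of over 50% in size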
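Lithium-sensitised IP1 accumulation assay; M1-expressing CHO cells treated 30 min at 37C with compound. Competitive antibody detection by time-resolved FRET followed a 10 min room-temperature lysis step.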
PNC assembly inh = perinucleolar compartment assembly inhibition; 140,000 compounds, 3.1% hits; PC3M PTB-GFP, PNC prevalence imaging, 16 h; stronger effect = lower value; activity change (PNC), negative = inhibition, % at 10 µM;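 active means readout at or below -70, meaning at least 70% loss of cells showing the perinucleolar compartment, a nuclear body marking cancer cells; inconclusive means readout between -30 and a set limit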;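 further: plate controls were DMSO wells for no effect and camptothecin positive control wells for full effect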
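Read-out is percentage of cells bearing a perinucleolar compartment, from automated 20x imaging of fixed, Hoechst-stained PC3M PTB-GFP cells. Cells were seeded 4 h, then exposed 16 h to compound (23 nl of library stock) in duplicate plates.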
HPGD block = HPGD (human) dehydrogenase inhibition; P15428; purified HPGD, NADH fluorescence kinetic, PGE2 substrate; Potency, µM, for inactives: at the highest dose activity change, negative = inhibition, hits mostly inhibitors; 150,000 compounds, 4.3% hits; AID 894; active means well fitted inhibition curve with a large enough effect, not every such curve was filed as active; inconclusive means small, poorly fitted or top-dose-only effect, or another doubt; inactive means no such curve, though single readings can be large or run the other way; further: potency means the concentration at half of the fitted maximal effect
Target sequence (P15428 whole entry, looked up): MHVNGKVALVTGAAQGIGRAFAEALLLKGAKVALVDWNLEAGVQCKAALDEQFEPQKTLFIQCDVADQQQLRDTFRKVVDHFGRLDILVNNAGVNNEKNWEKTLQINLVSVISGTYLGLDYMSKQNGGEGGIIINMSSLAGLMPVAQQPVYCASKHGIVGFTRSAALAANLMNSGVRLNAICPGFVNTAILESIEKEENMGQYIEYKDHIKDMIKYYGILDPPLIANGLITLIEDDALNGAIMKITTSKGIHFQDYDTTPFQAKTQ
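20 nM HPGD preincubated 15 min at room temperature with compound in 50 mM Tris-HCl pH 8, 0.01% Tween 20. Started with 1 mM NAD+ and 30 uM prostaglandin E2; NADH fluorescence (360/450 nm) read 5 times over 30-s intervals, last minus first.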
* = called active by the depositor; ? = inconclusive; nt = not tested or not shown; [ ] = dose if it differs, or a comment. An excerpt weighted towards active compounds, which were near 11% of everything screened. Unless noted, the call rests on the fitted dose curve; in most records, active means well fitted curve in the direction sought with a large enough effect; inconclusive means small, poorly fitted or top-dose-only effect, or another doubt; inactive means no such curve, though single readings can be large; an effect the other way counts as inactive or inconclusive. Unless noted, on the % scale 0 is the no-effect control and ±100 the full control effect.

SMILES	IMPase inh	12-hLO inh	ALDH1A1 block	IMPase Li cell	PNC assembly inh	HPGD block
O=C(O)c1ccc(NS(=O)(=O)c2ccc(Cl)c(C(=O)Nc3ccccc3)c2)cc1	-1	nt	nt	nt	nt	nt
NNC(=O)c1sccc1OCc1ccc(F)cc1	nt	nt	10µM*	15%	nt	nt
O=C(O)CCSc1nnnn1-c1ccccc1	5	0%	-2%	nt	-15	nt
Cc1ccc(-n2cccc2/C=C2/C(=N)N3C(=NC2=O)SN=C3S(C)(=O)=O)cc1Cl	-10	-8%	18µM*	1%	0	-15%
CC(=O)c1ccc(NC(=O)c2ccc3nc(-c4ccco4)c(-c4ccco4)nc3c2)cc1	4	-23%	3.2µM*	12%[38.3 µM]	-14	?
COc1ccc(NS(=O)(=O)c2ccc(N3CCOCC3)c(NC(=O)c3ccccc3Cl)c2)cc1	nt	1%	7%	2%	24	-11%
CCc1nnc(NC(=O)c2ccc(OC)cc2OC)s1	4	-5%	7.9µM*	18%[38.3 µM]	?	-11%
O=C(N/N=C\c1cn[nH]c1-c1ccccc1)c1ccc([N+](=O)[O-])cc1	nt	-5%	-9%	0%	13	-14%
O=C(CC1(c2ccc(Cl)cc2)C2CC3CC(C2)CC1C3)NCCO (stereo unspecified)	nt	nt	13µM*	-14%	nt	nt
CCC(C)n1c(SCC(=O)Nc2cc(C)on2)nc2ccccc2c1=O (stereo unspecified)	3	-2%	4%	6%[38.3 µM]	77	-9%
CCCCCS(=O)(=O)CCCCCCCCCCn1c(-c2ccc(O)cc2)c(C)c2cc(O)ccc21	nt	-10%	?	20%	nt	?
CC(C)[C@H](NC(=O)c1ccccc1)C(=O)OCC(=O)NCCc1ccc(F)cc1	nt	-2%	4%	9%	-134*	-12%
COc1ccc(NC(C)=O)cc1NC(=O)CN1CCN(S(=O)(=O)c2ccc(C(C)C)cc2)CC1	-5	4%	3%	-8%[38.3 µM]	48	-11%
CN(C)c1ccc(/C=C(\C#N)c2nc3ccccc3c(=O)[nH]2)cc1	-8	nt	nt	nt	nt	nt
CC(=C1C(=O)c2ccccc2C1=O)N1CCN(c2ccc(F)cc2)CC1	nt	nt	18µM*	nt	nt	nt
CCN1C(=O)[C@H]2[C@@H]3[C@H](O)[C@H](O)CC(=O)[C@H]3CC[C@H]2C1=O	nt	nt	3%[13.5 µM]	nt	nt	nt
CCOC(=O)c1c(Nc2ccc(F)cc2)nnc(-c2ccccc2)c1-c1ccccc1	3	nt	nt	nt	nt	nt
COC(=O)C/C=C/C(C)C(OC)c1ccccc1Br (stereo unspecified)	nt	nt	4%[13.5 µM]	nt	nt	nt
COc1cc(NCCCCCCCN)c2ncccc2c1	13	24%	3.5µM*	20%	?	-12%
CCOC(=O)Cc1csc(SCC(=O)NC2CCCCC2)n1	nt	-2%	1%	7%	28	?
O=C1CCCC(=NCc2ccco2)C1	-10	-1%	1%	-4%[38.3 µM]	?	2%
O=C(NCc1ccc(Cl)cc1)c1cc2ccccc2o1	1	nt	nt	nt	nt	nt
O=S(=O)(CCSc1nc2ccccc2s1)c1nc2ccccc2s1	11	-5%	0.1µM*	26%[38.3 µM]	-29	-18%
Cc1ccc(C)c(NC(=O)CSc2nnc(CCCCCNC(=O)OC(C)(C)C)o2)c1	10	-3%	9.5µM*	18%	3	18µM*
c1ccc(N2CCN(Cc3nnnn3C3CCCCC3)CC2)cc1	0	4%	28µM*	4%[38.3 µM]	4	-7%
SMILES	IMPase inh	12-hLO inh	ALDH1A1 block	IMPase Li cell	PNC assembly inh	HPGD block
O=C(CN1CCN(Cc2ccccc2)CC1)c1c[nH]c2ccccc12	-6	2%	25µM*	17%[38.3 µM]	-1	-7%
CCCCC/C=C\C/C=C\CCCCCCCCCC(=O)NCCCC(=O)O	nt	2%	-1%	-2%	nt	-4%
O=C1/C(=C\c2cccs2)N=C(c2cccs2)N1Nc1ccccc1	-2	-16%	14µM*	45%[38.3 µM]	15	-28%
CC(=O)NC(=S)Nc1sc2c(c1C(N)=O)CCC(C)C2 (stereo unspecified)	nt	nt	8.9µM*	0%	nt	nt
CNC[C@H](O)[C@H](O)[C@H](O)[C@H](O)CO	-1[20.6 µM]	-1%[25.6 µM]	-4%[20.9 µM]	-3%	nt	-2%
Oc1ccc2ccccc2c1Cc1c(O)ccc2ccccc12	nt	-16%[11.4 µM]	16%[13.5 µM]	-5%	nt	-10%
O=C(CSc1nc2ccccc2c(=O)[nH]1)c1cccs1	-9	-1%	-12%	-7%[38.3 µM]	?	13µM*
CCCCOc1ncnc2c1[nH]c1ccc(C)cc12	nt	nt	-2%	nt	nt	nt
COc1ccc(NC(=S)NNC(=O)COc2ccc(Cl)cc2Cl)cc1	7	-5%	7%	0%	-7	4.5µM*
COCC(=O)Nc1ccc(C(C)C)cc1	3	-5%	-2%	55%[38.3 µM]	?	18µM*
Cc1ccc(CNC(=O)c2ccc(Cn3c(=O)c4ccccc4n(CC(=O)Nc4ccc(C)cc4)c3=O)cc2)cc1	7	nt	nt	nt	nt	nt
